Results as given in PubChem BioAssay (NCATS).
“And” between values parts separate entries of the source, which are not always exact repeats. Equal entries are not always repeated. Records with an inconclusive call do not appear. A call without a number means that no potency is given here. The source made the active and inactive calls. Unless noted, calls come from the whole dose curve.

Columns and labels:
[1] = target: Bile acid receptor (Homo sapiens) (UniProt Q96RI1); test: qHTS assay for small molecule antagonists of farnesoid X receptor signaling (AID 588526)
Sequence of Bile acid receptor (Homo sapiens) (Q96RI1 whole entry, looked up): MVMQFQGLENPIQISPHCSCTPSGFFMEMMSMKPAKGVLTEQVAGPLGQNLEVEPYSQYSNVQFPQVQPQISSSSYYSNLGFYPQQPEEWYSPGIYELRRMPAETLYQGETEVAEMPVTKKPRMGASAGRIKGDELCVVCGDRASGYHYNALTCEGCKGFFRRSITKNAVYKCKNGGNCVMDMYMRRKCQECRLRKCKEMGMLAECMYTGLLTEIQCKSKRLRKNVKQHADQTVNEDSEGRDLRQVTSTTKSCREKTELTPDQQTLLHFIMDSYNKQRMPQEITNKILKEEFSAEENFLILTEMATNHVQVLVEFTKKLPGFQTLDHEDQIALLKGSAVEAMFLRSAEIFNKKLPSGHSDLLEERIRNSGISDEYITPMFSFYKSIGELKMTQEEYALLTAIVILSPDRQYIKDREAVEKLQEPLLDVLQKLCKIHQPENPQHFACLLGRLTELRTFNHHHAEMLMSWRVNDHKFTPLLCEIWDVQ
Summary of the method: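 Concentration-response titrations were fitted to the Hill equation for half-maximal inhibition and maximal response, with data normalised to 50 uM chenodeoxycholic acid and DMSO control wells. Cells: FXR-UAS-bla HEK293T, dialyzed FBS.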

[2] = target: Glucocorticoid receptor (Homo sapiens) (UniProt P04150); test: qHTS assay for small molecule agonists of glucocorticoid receptor signaling (AID 588532; active = well fitted curve in the direction sought with a large enough effect in the signal ratio, with a control signal flat; the % refers to the signal ratio); conditions: HeLa MMTV-bla, beta-lactamase ratio, agonist, 18 h; stronger effect = higher value; percent of dexamethasone control, DMSO zero
Sequence of Glucocorticoid receptor (Homo sapiens) (P04150 whole entry, looked up): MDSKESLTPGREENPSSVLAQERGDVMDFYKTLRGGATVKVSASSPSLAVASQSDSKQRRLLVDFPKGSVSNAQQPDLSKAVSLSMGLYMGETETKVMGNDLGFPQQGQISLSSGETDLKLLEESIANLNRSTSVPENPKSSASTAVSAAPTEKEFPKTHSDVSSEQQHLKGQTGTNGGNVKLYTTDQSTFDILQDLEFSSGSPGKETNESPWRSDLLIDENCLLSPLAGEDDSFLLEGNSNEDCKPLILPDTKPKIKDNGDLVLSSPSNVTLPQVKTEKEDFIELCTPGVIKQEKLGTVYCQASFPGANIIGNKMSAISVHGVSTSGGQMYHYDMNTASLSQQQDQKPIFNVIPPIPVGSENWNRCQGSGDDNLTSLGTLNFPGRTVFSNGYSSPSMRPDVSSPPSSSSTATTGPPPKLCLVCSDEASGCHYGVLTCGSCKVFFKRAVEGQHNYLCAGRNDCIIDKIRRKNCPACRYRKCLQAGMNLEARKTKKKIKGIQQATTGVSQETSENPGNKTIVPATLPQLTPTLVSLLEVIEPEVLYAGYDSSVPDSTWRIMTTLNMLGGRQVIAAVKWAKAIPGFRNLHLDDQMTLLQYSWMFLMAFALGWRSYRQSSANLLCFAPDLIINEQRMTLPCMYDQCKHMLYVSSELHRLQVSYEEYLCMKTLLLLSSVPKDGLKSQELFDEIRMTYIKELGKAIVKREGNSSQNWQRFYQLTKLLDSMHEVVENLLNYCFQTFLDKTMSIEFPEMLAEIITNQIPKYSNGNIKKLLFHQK
Summary of the method: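 MMTV-bla HeLa, beta-lactamase reporter; medium with 1% charcoal/dextran-stripped FBS; cpds up to 92 uM, 18 h, 37 C; CCF4 readout 460/530 nm; Hill fit → EC50, efficacy vs 0.1 uM dexamethasone = 100%.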

[3] = target: Glucocorticoid receptor (Homo sapiens) (UniProt P04150); test: qHTS assay for small molecule antagonists of glucocorticoid receptor signaling (AID 588533; active = well fitted inhibition curve with a large enough effect in the signal ratio, with a control signal flat, not every such curve was filed as active; the % refers to the signal ratio;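 note: cells stimulated with 2 nM dexamethasone as agonist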)
Summary of the method: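 Antagonist-mode qHTS: compound titrations added to GRE-bla HeLa cells, then dexamethasone 2 nM final; 18 h, 37 C. CCF4 FRET fluorescence normalized to dexamethasone and DMSO; IC50 from Hill fit.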

[4] = qHTS assay for small molecule antagonists of peroxisome proliferator-activated receptor delta signaling (AID 588535; active = well fitted inhibition curve with a large enough effect in the signal ratio, with a control signal flat, not every such curve was filed as active; the % refers to the signal ratio;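 for max response: cells co-treated with a PPAR-delta agonist as stimulator during compound exposure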); conditions: HEK293T PPARd-UAS-bla, beta-lactamase FRET ratio, 18 h; 460 nm channel
Summary of the method: (§1)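 Reporter: UAS-bla under PPAR-delta response element, HEK293T host. Medium: 2% charcoal/dextran FBS. Dosing: titration, 18 hrs, 37 C. Detection: CCF4, 2 hrs RT, 405 ex/460 and 530 em.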

[5] = target: Peroxisome proliferator-activated receptor delta (Homo sapiens) (UniProt Q03181); test: as above
Sequence of Peroxisome proliferator-activated receptor delta (Homo sapiens) (Q03181 whole entry, looked up): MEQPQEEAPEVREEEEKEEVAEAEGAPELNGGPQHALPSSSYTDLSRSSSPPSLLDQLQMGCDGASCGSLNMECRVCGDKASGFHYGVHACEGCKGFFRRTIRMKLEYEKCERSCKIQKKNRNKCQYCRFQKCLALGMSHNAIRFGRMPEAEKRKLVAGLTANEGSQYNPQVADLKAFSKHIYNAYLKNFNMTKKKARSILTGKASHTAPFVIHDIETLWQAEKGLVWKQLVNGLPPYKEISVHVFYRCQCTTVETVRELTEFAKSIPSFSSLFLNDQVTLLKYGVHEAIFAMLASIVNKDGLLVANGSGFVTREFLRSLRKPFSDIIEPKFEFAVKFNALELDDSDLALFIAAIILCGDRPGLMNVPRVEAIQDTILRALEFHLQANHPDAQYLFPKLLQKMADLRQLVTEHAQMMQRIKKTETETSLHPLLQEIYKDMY
Summary of the method: as §1

[6] = target: Peroxisome proliferator-activated receptor gamma (Homo sapiens) (UniProt P37231); test: qHTS assay for small molecule agonists of peroxisome proliferator-activated receptor gamma signaling (AID 588536; active = well fitted curve in the direction sought with a large enough effect in the signal ratio, with a control signal flat, not every such curve was filed as active; the % refers to the signal ratio)
Sequence of Peroxisome proliferator-activated receptor gamma (Homo sapiens) (P37231 whole entry, looked up): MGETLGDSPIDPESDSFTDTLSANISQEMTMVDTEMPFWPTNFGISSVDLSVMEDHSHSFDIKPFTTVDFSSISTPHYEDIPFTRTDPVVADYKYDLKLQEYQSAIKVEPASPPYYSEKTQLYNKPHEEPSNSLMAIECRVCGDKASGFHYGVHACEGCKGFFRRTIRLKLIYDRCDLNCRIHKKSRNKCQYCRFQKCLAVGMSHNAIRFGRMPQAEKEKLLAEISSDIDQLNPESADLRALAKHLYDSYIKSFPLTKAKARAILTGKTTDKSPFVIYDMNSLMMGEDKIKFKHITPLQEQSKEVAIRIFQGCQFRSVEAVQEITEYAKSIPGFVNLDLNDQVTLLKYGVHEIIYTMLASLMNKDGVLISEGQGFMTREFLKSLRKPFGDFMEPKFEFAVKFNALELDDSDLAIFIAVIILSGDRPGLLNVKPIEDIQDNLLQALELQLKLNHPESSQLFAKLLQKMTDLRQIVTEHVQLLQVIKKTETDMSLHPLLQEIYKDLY
Summary of the method: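 Ratiometric blue/green fluorescence (405 nm excitation; 460 and 530 nm emission) from CCF4-loaded HEK293 reporter cells serves as signal. Exposure to test compounds lasts 16 h at 37 C in medium containing 1% charcoal/dextran-treated serum.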

[7] = target: Vitamin D3 receptor (Homo sapiens) (UniProt P11473); test: qHTS assay for small molecule agonists of vitamin D receptor signaling (AID 588543)
Sequence of Vitamin D3 receptor (Homo sapiens) (P11473 whole entry, looked up): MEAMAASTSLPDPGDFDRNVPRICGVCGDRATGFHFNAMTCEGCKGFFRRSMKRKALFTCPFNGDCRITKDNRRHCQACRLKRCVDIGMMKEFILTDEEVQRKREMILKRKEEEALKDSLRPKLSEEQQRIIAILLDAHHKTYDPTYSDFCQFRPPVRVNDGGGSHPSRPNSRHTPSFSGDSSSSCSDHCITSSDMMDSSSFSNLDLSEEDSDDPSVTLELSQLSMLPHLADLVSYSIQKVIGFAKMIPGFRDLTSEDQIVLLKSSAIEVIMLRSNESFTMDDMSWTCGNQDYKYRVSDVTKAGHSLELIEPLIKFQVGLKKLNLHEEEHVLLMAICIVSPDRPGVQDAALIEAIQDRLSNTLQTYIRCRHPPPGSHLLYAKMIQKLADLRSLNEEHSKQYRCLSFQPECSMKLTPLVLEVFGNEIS
Summary of the method: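 Agonist-mode beta-lactamase reporter: HEK293T VDR-UAS-bla cells in charcoal-stripped 2% FBS, compound series 16 h 37 C, CCF4 2 h RT. EC50 from Hill fit, scaled against DMSO and 50 nM calcitriol control.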

[8] = target: Vitamin D3 receptor (Homo sapiens) (UniProt P11473); test: qHTS assay for small molecule antagonists of vitamin D receptor signaling (AID 588541);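 note: receptor activated by calcitriol during compound treatment; series mostly up to about 77 µM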
Summary of the method: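 VDR-UAS-bla HEK293T cells (2000/well, 2% charcoal-stripped FBS) were treated with titrated compounds plus 1-alpha,25-dihydroxyvitamin D3 (50 nM or 3 nM final) for 16 h at 37 C. CCF4 beta-lactamase fluorescence was read; Hill fits gave IC50.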

[9] = target: Peroxisome proliferator-activated receptor gamma (Homo sapiens) (UniProt P37231); test: qHTS assay for small molecule antagonists of peroxisome proliferator-activated receptor gamma signaling (AID 588537; active = well fitted inhibition curve with a large enough effect in the signal ratio, with a control signal flat, not every such curve was filed as active; the % refers to the signal ratio;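 note: reporter cells co-stimulated with 50 nM rosiglitazone agonist during compound treatment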)
Summary of the method: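 We seeded GeneBLAzer HEK293 reporter cells at 3000 per well, allowed 6-6.5 h attachment at 37 C, then co-treated with test compound titrations and 50 nM rosiglitazone overnight (16 h). Inhibition was quantified from 460/530 nm emission ratios.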

Structure (SMILES) | outcome [1] | activation [2] | outcome [3] | max response [4] | Potency [5] | outcome [6] | outcome [7] | outcome [8] | outcome [9]
Cc1ccc(C)c(N)c1 | inactive | -8.67% (inactive) | inactive | 30.9% | inactive | inactive | inactive | – | –
Cc1cc(C)c(N)cc1C | inactive | 5.44% (inactive) | inactive | 2.74% | inactive | inactive | inactive | inactive | –
C=Cc1ccccc1C=C | inactive | 2.03% (inactive) | inactive | -7.99% | inactive | inactive | inactive | inactive | inactive
CCCCCCCN | inactive | 4.22% (inactive) | inactive | 31.2% | inactive | inactive | inactive | inactive | inactive
CCCCC(CC)CO (stereo not given) | inactive | -4.31% (inactive) | inactive | -4.39% | inactive | inactive | inactive | inactive | –
O=[N+]([O-])c1ccc(CCO)cc1 | inactive | -5.66% (inactive) | inactive | 19.9% | inactive | inactive | inactive | inactive | inactive
FB(F)F | inactive | 3.97% (inactive) | inactive | 9.97% | inactive | inactive | inactive | – | inactive
Cc1cc(C)cc(N)c1 | inactive | -0.353% (inactive) | inactive | -0.443% | inactive | – | inactive | inactive | inactive
Cc1cccc([N+](=O)[O-])c1C(=O)O | inactive | 4.26% (inactive) | inactive | 7.62% | inactive | inactive | inactive | inactive | inactive
CC(=O)Nc1cccc(N)c1 | inactive | -4.95% (inactive) | inactive | 38.5% | inactive | inactive | inactive | inactive | inactive
Clc1ccc(Cl)c(Cl)c1Cl | inactive | 16% (inactive) and -12% (inactive) | inactive | 9.65% and -40.7% | inactive | inactive | inactive | inactive | inactive
Cc1ccc(C#N)cc1 | inactive | -8.98% (inactive) | inactive | -7.41% | inactive | inactive | inactive | – | inactive
NC(=O)/N=N/C(N)=O | inactive | 7.65% (inactive) | inactive | -25.3% | inactive | inactive | inactive | inactive | inactive
CCC1CO1 (stereo not given) | inactive | -3% (inactive) | inactive | -69.5% | – | inactive | inactive | inactive | inactive
CCC(C)O (stereo not given) | inactive | 0.0998% (inactive) | inactive | -23.2% | inactive | – | inactive | inactive | –
COC(=O)CCC(=O)OC | inactive | -3.79% (inactive) | inactive | -38.8% | – | inactive | inactive | – | inactive
CSCCC=O | inactive | -3.21% (inactive) | inactive | -13.1% | inactive | inactive | inactive | inactive | –
N#Cc1ccccc1 | inactive | 4.79% (inactive) | inactive | -16.3% | inactive | inactive | inactive | inactive | inactive
CCC(C)(C)C(=O)O | inactive | -7.32% (inactive) | inactive | -22.2% | inactive | – | inactive | inactive | inactive
CNC(=O)c1ccccc1 | inactive | -1.59% (inactive) | – | 1.71% | inactive | inactive | inactive | inactive | inactive
C=C(C)C(=O)OCCCCCC | inactive | 8.12% (inactive) | inactive | 4.68% | – | – | inactive | inactive | inactive
CCCCOCCOCCOCCCC | inactive | 9.2% (inactive) | – | – | – | inactive | – | – | inactive
Cc1nc2ccc(Cl)cc2[nH]1 | inactive | – | inactive | – | – | inactive | inactive | inactive | inactive
CN(C)CCCCl | inactive | 13.4% (inactive) | inactive | – | – | – | inactive | – | –
Nc1cc(Cl)c([N+](=O)[O-])cc1O | inactive | -1.56% (inactive) | inactive | – | – | – | inactive | inactive | –
CC(C)(C)OC=O | inactive | – | inactive | – | – | inactive | inactive | inactive | inactive
CCOCCOCC | inactive | – | inactive | -23% | inactive | inactive | inactive | inactive | inactive
